From PubChem BioAssay (NCI) come the findings set out here.

Compounds without any hit were thinned out: in the full panel of roughly 83,000, 20% have a hit.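 In brief: 96-well plates, 48 h treatment, single concentration, percent growth endpoint.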 A number with no mark means an inactive call. Active and inactive are the calls of the source. The calls were made as follows: active = growth percent below 10; inactive = the rest.

Some test systems named below: SK-MEL-2 melanoma; EKVX NSCLC; SN12C renal; UO-31 renal; TK-10 renal; ACHN renal; CAKI-1 renal; A498 renal; CCRF-CEM leukemia; RPMI-8226 leukemia; OVCAR-8 ovarian; OVCAR-5 ovarian; OVCAR-4 ovarian; SK-OV-3 ovarian; IGROV1 ovarian; OVCAR-3 ovarian; HS 578T breast; NCI/ADR-RES ovarian; MOLT-4 leukemia; SR leukemia.
Common to all, as to assay: NCI-60 one-dose screen, 48 h (100 = growth as untreated, 0 = no growth, -100 = all killed)
Conditions in all cases: 10 µM unless noted

Regarding `Cc1ccc(S(=O)(=O)NCC[C@@H]2C[C@H]2c2cc3ccccc3s2)cc1`, the growth with SK-MEL-2 melanoma is 111%; with EKVX NSCLC, 95%; in the test with SN12C renal, 91.6%; in the test with UO-31 renal, 84%; with TK-10 renal, 110%; with ACHN renal, 102%. The growth in the test on CAKI-1 renal is 79.6%; in the test with A498 renal, 81.7%; with CCRF-CEM leukemia, 96.4%; in the test on RPMI-8226 leukemia it was 83.4%; in the test with OVCAR-8 ovarian, 97.3%; in the test on OVCAR-5 ovarian, 106%. Besides, the growth with OVCAR-4 ovarian is 78.3%; with SK-OV-3 ovarian, 107%; with IGROV1 ovarian, 101%; with OVCAR-3 ovarian, 101%; with HS 578T breast, 91.5%; in the test with NCI/ADR-RES ovarian, 96.9%.

`COc1cc(C(=O)/C=C/c2c(-c3ccc(F)cc3)nc3sc(C)cn23)cc(OC)c1OC`: the growth in the test with SK-MEL-2 melanoma was 144%; with EKVX NSCLC, 17.4%; with SN12C renal, 56.3%; with UO-31 renal, 58%; with TK-10 renal, 52.2%; in the test with ACHN renal, 46.5%. In addition, the growth with CAKI-1 renal was 32.8%; in the test on A498 renal, -1.47% (active); in the test with CCRF-CEM leukemia it was 14.8%; in the test with OVCAR-8 ovarian, 22.5%; in the test with OVCAR-5 ovarian it was 143%; with OVCAR-4 ovarian, 24.4%. For the same compound, the growth with SK-OV-3 ovarian is 64.4%; in the test on IGROV1 ovarian, 84.9%; in the test on OVCAR-3 ovarian, 16.5%; in the test on HS 578T breast, 25.4%; with NCI/ADR-RES ovarian it was 2.75% (active).

For `Cc1nc2ccccc2c(/C=C/c2ccc(Cl)cc2)c1C(=O)/C=C/c1ccc(F)cc1`, the growth in the test with SK-MEL-2 melanoma is 3.88% (active); in the test on EKVX NSCLC, 29.9%; with SN12C renal, -10.2% (active); in the test with UO-31 renal, -79.4% (active); with TK-10 renal it was 43.3%; in the test with ACHN renal, 3.87% (active). Also, the growth in the test on CAKI-1 renal is -10.1% (active); in the test with A498 renal, -4.11% (active); in the test with CCRF-CEM leukemia it was 6.9% (active); with RPMI-8226 leukemia it was -25.1% (active); in the test on OVCAR-8 ovarian, 12.8%; in the test on OVCAR-5 ovarian it was -19.7% (active). For the same compound, the growth was 25.8% in the test on OVCAR-4 ovarian; 61.9% in the test on SK-OV-3 ovarian; -5.53% (active) in the test on IGROV1 ovarian; -19.2% (active) with OVCAR-3 ovarian; 8.46% (active) in the test on HS 578T breast; -0.868% (active) in the test with NCI/ADR-RES ovarian.

Take `CC1O[C@@H](OC2[C@H](OC(=O)/C=C/c3ccc(O)c(O)c3)C(COC3O[C@H](C)C(O)C(O)[C@@H]3O)O[C@@H](OCCc3ccc(O)c(O)c3)[C@H]2O)[C@@H](O)C(O)[C@H]1O` (stereo partly drawn): the growth is 99.6% with SK-MEL-2 melanoma; 91.2% in the test with EKVX NSCLC; 106% in the test on SN12C renal; 89.9% with UO-31 renal; 100% with TK-10 renal; 103% in the test on ACHN renal. The growth in the test with CAKI-1 renal was 97.3%; in the test with A498 renal, 107%; in the test on MOLT-4 leukemia, 99.1%; in the test on SR leukemia, 105%; in the test with RPMI-8226 leukemia it was 104%; with OVCAR-8 ovarian it was 106%. For the same compound, the growth in the test on OVCAR-5 ovarian was 105%; in the test with OVCAR-4 ovarian, 104%; in the test with SK-OV-3 ovarian, 90.3%; in the test on IGROV1 ovarian, 102%; in the test with OVCAR-3 ovarian, 108%; in the test with HS 578T breast, 108%. Further, the growth with NCI/ADR-RES ovarian was 116%.

On to `N#Cc1c(-c2cccc(Cl)c2)cc(-c2cccc(Cl)c2)[nH]c1=O`, for which the growth in the test on SK-MEL-2 melanoma is 67%; in the test on EKVX NSCLC, 89%; in the test with SN12C renal, 82.8%; in the test on UO-31 renal, 74%; in the test on TK-10 renal, 96.7%; in the test with ACHN renal it was 93.4%. The growth is 63.6% in the test on CAKI-1 renal; 47% in the test on A498 renal; 54.1% in the test on MOLT-4 leukemia; 29.6% in the test with SR leukemia; 57.2% with RPMI-8226 leukemia; 87.3% in the test with OVCAR-8 ovarian. Moreover, the growth in the test on OVCAR-5 ovarian is 101%; with OVCAR-4 ovarian it was 68.4%; with SK-OV-3 ovarian, 82.6%; in the test with IGROV1 ovarian, 70.8%; in the test with OVCAR-3 ovarian, 64.1%; in the test on HS 578T breast, 56.8%. For the same compound, the growth in the test on NCI/ADR-RES ovarian is 64.6%.

As for `CC/C=C/C/C=C/C/C=C/C/C=C/C/C=C/C/C=C/CCC(=O)Nc1ccn([C@@H]2O[C@H](CO)[C@@H](O)C2(F)F)c(=O)n1`, the growth is 83.1% in the test on SK-MEL-2 melanoma; 70% in the test on EKVX NSCLC; -2.1% (active) in the test on SN12C renal; 3.26% (active) in the test on UO-31 renal; 67.9% in the test with TK-10 renal; 6.15% (active) in the test on ACHN renal. The growth with CAKI-1 renal is 12.4%; with A498 renal, 16.6%; in the test with MOLT-4 leukemia it was 1.85% (active); in the test on SR leukemia, 18.5%; with RPMI-8226 leukemia, 28.1%; in the test on OVCAR-8 ovarian it was 10%. For the same compound, the growth in the test on OVCAR-5 ovarian was 50.1%; with OVCAR-4 ovarian it was 73.8%; with SK-OV-3 ovarian, 22%; in the test with IGROV1 ovarian, 57.5%; with OVCAR-3 ovarian it was 53.4%; in the test on HS 578T breast, 76.1%. Moreover, in the test with NCI/ADR-RES ovarian, the growth was 14.1%.

With `Cc1cccc(-c2nc(N(C)c3ccc4ncsc4c3)c3ccccc3n2)n1`, the growth with SK-MEL-2 melanoma is 85.1%; in the test on EKVX NSCLC it was 85%; with SN12C renal, 93.6%; in the test with UO-31 renal, 77.7%; in the test with TK-10 renal, 105%; with ACHN renal it was 94.6%. Further, the growth in the test on CAKI-1 renal was 77.5%; with A498 renal, 78.8%; with MOLT-4 leukemia, 76.4%; in the test on SR leukemia, 17.3%; in the test on RPMI-8226 leukemia it was 50.1%; in the test on OVCAR-8 ovarian it was 91.2%. Moreover, the growth in the test with OVCAR-5 ovarian was 108%; in the test with OVCAR-4 ovarian, 85.7%; with SK-OV-3 ovarian, 96.6%; in the test on IGROV1 ovarian, 68.9%; in the test on OVCAR-3 ovarian it was 62.6%; in the test with HS 578T breast, 103%. The growth in the test on NCI/ADR-RES ovarian was 58.5%.

With `CC/C=C\C[C@H](O)C/C=C1/C(=O)C=C[C@@H]1C/C=C\CCCC(=O)OC`, the growth is -2.28% (active) in the test on SK-MEL-2 melanoma; 35.5% in the test on EKVX NSCLC; -7.19% (active) in the test with SN12C renal; -75.1% (active) with UO-31 renal; -1.5% (active) in the test on TK-10 renal; -57.5% (active) in the test on ACHN renal. Besides, the growth with CAKI-1 renal is -15.6% (active); in the test with A498 renal, 103%; with MOLT-4 leukemia, -6.76% (active); in the test on SR leukemia, -4.28% (active); in the test on RPMI-8226 leukemia it was -11.5% (active); in the test on OVCAR-8 ovarian it was -6.94% (active). The growth is 27.1% in the test with OVCAR-5 ovarian; 36.8% in the test on OVCAR-4 ovarian; 35.9% in the test with SK-OV-3 ovarian; 0.514% (active) with IGROV1 ovarian; -6.12% (active) in the test on OVCAR-3 ovarian; 41.1% with HS 578T breast. Besides, the growth in the test on NCI/ADR-RES ovarian was 20.6%.
